The source of these data is PubChem BioAssay AID602428 (Sanford-Burnham Center for Chemical Genomics, 2012).

In all, about 2,500 compounds went through this assay and about 980 (39%) were called active. These entries were drawn from the full list. Unmarked numbers belong to inactive results.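 How the source made its calls: active means mean inhibition at 5 µM reaching about 45% (limit read from the data); inactive means the rest.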

For orientation: inhibition means the relative decrease from the control value, in per cent.

The assay in a line: blockers of Gli reporter signaling – single concentration, luciferase luminescence, Sufu-KO-LIGHT cells, confirmation (AID 602428).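 Further: plate controls were DMSO-treated cells for no effect and wells lacking cells for full effect.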 The settings on record: at 5 µM, active compounds read high.
As to `CCCCNc1nc2c(c(=O)n(C)c(=O)n2C)n1Cc1cccc(OC)c1`, the inhibition was 72.5% (active).

For the compound `CN(C)CCN(C(=O)C1CCCCC1)c1nc2cc3c(cc2s1)OCO3`, the inhibition was 14.1%.

In the case of `O=[N+]([O-])c1ccc(N2CCN(CC(O)COc3ccccc3)CC2)cc1` (stereo not drawn), the inhibition was 27.5%.

As to `CCOC(=O)c1ccc(NC(=O)Cn2cnc3cc(C)c(C)cc32)cc1`, the inhibition is 76.1% (active).

On to `C/C(=N\Nc1ccc(Cl)nn1)c1ccccc1O`, for which the inhibition is 47.1% (active).

Consider `COc1ccc2c(C)cc3nnnn3c2c1`, for which the inhibition was 17.3%.

Consider `O=C(c1cc(Cl)cc(Cl)c1)N1CCC(=O)N(C(COCc2ccccc2)Cc2ccccc2)CC1` (stereo not drawn), for which the inhibition is 7.41%.

Turning to `COc1ccccc1C1C2=C(COC2=O)Nc2cc3c(cc21)OCO3` (stereo not drawn), the inhibition is 48.7% (active).

For the compound `O=C(NCCOCc1ccc(Cl)cc1)c1ncn[nH]1`, the inhibition was 9.09%.

For `CCCCC(=O)NC(c1ccc(OC)c(OC)c1)c1ccc2cccnc2c1O` (stereo not drawn), the inhibition was 55% (active).

As for `CCc1c(C)[nH]c(=S)c(C#N)c1C`, the inhibition is 25.3%.

With `COc1ccccc1N1CCN(Cc2cc(OC)c3c(c2)OCO3)CC1`, the inhibition is 14.2%.

Turning to `CCc1c(C)nc2cc(C)[nH]n2c1=O`, the inhibition is 29.9%.

Consider `CCCOc1ccccc1C1CC(=O)Nc2cc3c(cc21)OCO3` (stereo not drawn), for which the inhibition was 52.9% (active).

With `O=C(O)c1ccc(N/N=C/c2ccc3ncccc3c2)cc1`, the inhibition was 61.1% (active).

For the compound `N#CC(C#N)=CN=c1ccn(Cc2ccc(Cl)cc2Cl)cc1`, the inhibition is 50.9% (active).

On to `CCOc1ccc(-n2c(O)c(/C=N/Nc3nc(C)cc(C)n3)c3ccccc3c2=O)cc1`, for which the inhibition is 78.3% (active).

As for `O=C(Nc1nc2ccc([N+](=O)[O-])cc2s1)c1ccc(S(=O)(=O)N2CCCc3ccccc32)cc1`, the inhibition was 82.2% (active).

Take `COc1ccccc1CCNC(=O)C(=O)NCCC1CCCCN1S(=O)(=O)c1cccs1` (stereo not drawn): the inhibition was 48.8% (active).

On to `O=C(NC1CCN(C(=S)Nc2ccc(Cl)cc2)CC1)C1CCCCC1`, for which the inhibition was 10.8%.

As to `CCCOc1ccc(Cc2c(Cl)nc(SC)nc2NC)cc1`, the inhibition was 60.5% (active).

Turning to `Brc1c(CSc2nncc3ccccc23)nc2ccccn12`, the inhibition was 12.7%.

On to `C=CCNC(=S)/N=c1/ccccn1Cc1ccccc1`, for which the inhibition is 50.8% (active).

Turning to `Cc1nonc1C1CCCN1C(=O)c1cc(COc2cccc(C(F)(F)F)c2)on1` (stereo not drawn), the inhibition was 26.7%.

For the compound `O=C(CN1CCN(S(=O)(=O)c2cc(Cl)ccc2Cl)CC1)c1ccc(O)c(O)c1`, the inhibition is 22.3%.

Turning to `COc1ccc(/C=N/N=C2/C(=O)Nc3ccccc32)cc1O`, the inhibition was 21.9%.

Consider `CN(NC(=O)c1ccccc1F)c1nc(C(F)(F)F)nc2ccccc12`, for which the inhibition is 36.6%.

Consider `Cc1cc2[nH]ncc2cc1NC(=S)NC(=O)c1ccccc1`, for which the inhibition is 6.93%.

As for `Cc1ccc(NC(=S)Nc2ccc(F)cc2)cc1`, the inhibition is -13.7%.

Regarding `CCOC(=O)c1cnc(Nc2nc3ccccc3o2)nc1CSC(=S)N1CCCCC1`, the inhibition was 35.3%.

On to `c1ccc(-n2nnnc2N2CCOCC2)cc1`, for which the inhibition was 6.89%.

Turning to `CC(=O)OCCC(C)C`, the inhibition was 21.6%.

Take `Cc1ccc(O)c(NC(=O)COc2cc(C)ccc2C)c1`: the inhibition is 76.8% (active).

In the case of `Cc1onc(-c2ccccc2)c1C(=O)Nc1ccccc1C#N`, the inhibition was 14.9%.

`Cc1ccc(S(=O)(=O)N2C[C@@H]3CCCC[C@@H]3[C@@H](C)[C@H]2c2cn(Cc3ccccc3)c3ccc(F)cc23)cc1`: the inhibition was 83.6% (active).

Consider `COC(=O)c1ccc(CSc2nnc(N)s2)o1`, for which the inhibition is 37.1%.

Turning to `Cc1ccccc1C(=O)NC(=S)Nc1ccc(N2CCN(C(=O)c3ccccc3)CC2)cc1`, the inhibition is 64.5% (active).

Turning to `CCN(CC)S(=O)(=O)c1ccc(Cl)c(C(=O)NC(C)C(c2cccs2)N2CCCC2)c1` (stereo not drawn), the inhibition was 15.2%.

As to `CN1C(CC(=O)Nc2ccc(Br)cc2)c2ccccc2CC1(C)C` (stereo not drawn), the inhibition is 11.3%.

As for `COc1ccc(OC)c(/C=N/NC(=O)c2ccc[n+](CC(=O)c3ccccc3)c2)c1`, the inhibition is 13.3%.

Consider `O=c1c2ccccc2nc2n1C(CSCc1cccc(C(F)(F)F)c1)CS2` (stereo not drawn), for which the inhibition is 67.6% (active).

On to `O=C1/C(=C/c2ccc(F)cc2)SC(=S)N1NS(=O)(=O)c1ccccc1`, for which the inhibition was 15.2%.

Take `N#Cc1ccc(C(=O)Nc2nc(-c3cccs3)c(C(=O)C(F)(F)F)s2)cc1`: the inhibition is 66% (active).

As to `CCN(CCO)C(=S)Nc1cc(C(=O)OC)ccc1C(=O)OC`, the inhibition was 21.2%.

Regarding `CCOc1ccc(-n2c(O)c(/C=N/c3ccnn3Cc3ccncc3)c3ccccc3c2=O)cc1`, the inhibition is 28%.

As to `COc1ccc(OC)c(Cc2cnc3nc(N)nc(N)c3c2C)c1`, the inhibition is 51.4% (active).

As to `CC1CC2=C(CC1/C=N/NC(N)=S)C(C)(C)CCC2` (stereo not drawn), the inhibition is 49.3% (active).

For the compound `Cc1ccc(C(=O)C[n+]2cc(-c3ccccc3)n3c2CCCCC3)cc1`, the inhibition was 70.7% (active).

On to `CC(=O)Nc1cccc(OCC(=O)/C=C2\N(C)c3ccccc3C2(C)C)c1`, for which the inhibition was 54.9% (active).

`O=C(Nc1cccc(S(=O)(=O)Nc2ccc(Cl)cc2)c1)c1ccc2c(c1)OCCO2`: the inhibition was 37.7%.

With `CC1(C)CC(=O)c2c(n(S(=O)(=O)c3ccccc3)c3ccc(NS(=O)(=O)c4ccccc4)cc23)C1`, the inhibition was 19.1%.

Take `O=C(CN1C(=O)c2ccccc2S1(=O)=O)N1CCc2ccccc21`: the inhibition was 57.7% (active).

Turning to `CC(C)c1ccc(OCC(O)CN2CCN(c3ccccn3)CC2)cc1` (stereo not drawn), the inhibition was 10.6%.

`CC[n+]1c(C)n(-c2ccccc2)c2ccc(NC(C)=O)cc21`: the inhibition is 80.2% (active).

As for `Cc1cc(C)c(SCCc2ccncc2)c(C)c1`, the inhibition was 27%.

Turning to `CCOC(=O)c1cnc(-n2nc(C)cc2C)nc1NNc1cc(C)nc(-c2ccccc2)n1`, the inhibition was 53.6% (active).

In the case of `CC(C)OCC(O)CN1CCN(C(c2ccccc2)c2ccccc2)CC1` (stereo not drawn), the inhibition was 10.4%.

Regarding `Cn1c(=O)c2c(nc(NCCc3ccccc3)n2Cc2ccccc2)n(C)c1=O`, the inhibition was 57.1% (active).

Take `CN(C)CCSc1nc(N)c2c3c(sc2n1)COC(C)(C)C3`: the inhibition is 16.1%.

Turning to `Cc1c(Cl)c([N+](=O)[O-])nn1Cc1ccc(C(=O)N/N=C\c2cc(Cl)ccc2O)o1`, the inhibition is 57.9% (active).

Consider `CC(C)(C)c1ccc(Oc2ccc(N)cc2)cc1`, for which the inhibition is 80.1% (active).

Consider `COC(=O)c1ccccc1NC(=O)C1(S(=O)(=O)c2ccc(Cl)cc2)CC1`, for which the inhibition is 15.8%.

For `Cc1ccc(C)c(S(=O)(=O)N2CCN(c3ncnc4sccc34)CC2)c1`, the inhibition was 54% (active).

Consider `O=C(Cn1cc(C(=O)C2CC2)c2ccccc21)Nc1ccccc1Cl`, for which the inhibition is 60.3% (active).

Regarding `COc1ccc(NC(=O)[C@H](NC(=O)[C@@H]2Cc3ccccc3CN2)c2ccccc2)cc1`, the inhibition was 17.9%.

For `Cc1cc([N+](=O)[O-])c(-c2ccc(/C=N/n3cnnc3)o2)cc1Cl`, the inhibition was 15.1%.

Consider `Cc1ccc(Nc2nc(N3CCOCC3)nc(N3CCOCC3)n2)cc1Cl`, for which the inhibition was 33.3%.

Turning to `COc1cccc(-n2cc(C(=O)O)c3ccccc3c2=O)c1`, the inhibition was 22.9%.

Consider `Cc1ccc(S(=O)(=O)NC(C)C(=O)Nc2ccccc2C(=O)N2CCCC2)cc1` (stereo not drawn), for which the inhibition was 14.3%.

On to `Cc1cccc2nc(CSc3nc4[nH]ncc4c(=O)n3-c3cccc(Cl)c3)cc(=O)n12`, for which the inhibition was 64.1% (active).

As to `Cc1cc(C(=O)CSc2nc(N)cc(=O)[nH]2)c(C)n1-c1cccc(F)c1`, the inhibition was 55.4% (active).

`COc1ccc(Cn2c(-c3ccc(Cl)cc3)c[n+]3ccccc23)cc1`: the inhibition was 63.2% (active).

With `C=CCn1c(SCC(=O)CC(=O)OCC)nc2cc(C(=O)N3CCC(C(N)=O)CC3)ccc2c1=O`, the inhibition was 20.4%.

`O=C(C[C@H]1C/C=C\C[C@@H](NC(=O)OCC2c3ccccc3-c3ccccc32)C(=O)O[C@@H](c2ccccc2)CNC1=O)N[C@H](CO)Cc1ccccc1`: the inhibition was 57.2% (active).

As for `O=C1C=C(c2ccnc3cc(Cl)ccc23)C[C@@H](c2ccc3c(c2)OCO3)C1`, the inhibition is 61% (active).

With `CC(C)C(=O)Nc1nnc(SCC(=O)N2C(C)CCCC2C)s1` (stereo not drawn), the inhibition was 17.7%.

Take `CC1(C)Cc2ccccc2/C(=C/C(=O)c2ccccc2)N1`: the inhibition was 27.6%.

As for `C=CCOC(=O)C1=C[C@@H](c2ccc3c(c2)OCO3)C[C@@H](OCCCCO)O1`, the inhibition is 28.9%.

With `C=CCOc1nc2c(c(=O)n(C)c(=O)n2C)n1Cc1ccc(Cl)cc1Cl`, the inhibition was 50.9% (active).

On to `CCNC(=S)N(CCN(CC)CC)Cc1cc2cc3c(cc2[nH]c1=O)OCO3`, for which the inhibition was 20.6%.

With `O=C1/C(=C\c2cccnc2)CN(Cc2ccccc2)C/C1=C\c1cccnc1`, the inhibition is 19.9%.

For the compound `CC(C)Oc1ccc(CN2CCC(n3nccc3NC(=O)c3cccnc3)CC2)cc1`, the inhibition was 23.4%.

For the compound `COc1ccc(C(=O)NCc2nnc(SCCOc3ccccc3)n2C)cc1`, the inhibition was 28.6%.

`CCn1c(SCc2ccccc2)nc2cc(OC)c(OC)cc2c1=O`: the inhibition is 25.4%.

For the compound `CN(C)C(CNC(=O)Cc1ccc([N+](=O)[O-])cc1)c1ccccc1` (stereo not drawn), the inhibition was 16.5%.

`Nc1ccc(C(=O)N2CCN(S(=O)(=O)c3ccc(Cl)cc3)CC2)cc1[N+](=O)[O-]`: the inhibition is 17.8%.

Consider `NS(=O)(=O)c1ccc(CCNC(=O)CCCn2c(SCC(=O)N3CCCC3)nc3ccsc3c2=O)cc1`, for which the inhibition is 8.32%.

Regarding `COC(=O)Cc1[nH]n(-c2nc3ccccc3s2)c(=O)c1C(C)=Nc1ccc(OC)cc1`, the inhibition is 91.5% (active).

Turning to `COc1ccccc1CNC(=O)C1CCN(c2nc3ccccc3o2)CC1`, the inhibition is 25.9%.

As for `C/C(=N\NC(=O)Cc1ccc(Cl)cc1)c1ccccn1`, the inhibition was 86.9% (active).

For the compound `CC(C)(CNC(=O)c1ccc(Cl)c(S(=O)(=O)N2CCc3ccccc3C2)c1)N1CCOCC1`, the inhibition is 22.8%.

For `CC(=O)c1c(C)[nH]c(C(=O)OCC(=O)Nc2sc3c(c2C#N)CCCC3)c1C`, the inhibition was 59% (active).

Turning to `CC(=O)N1CCCc2cc(S(=O)(=O)N3CCCC(C(=O)N4CCN(c5cccc(Cl)c5)CC4)C3)ccc21` (stereo not drawn), the inhibition is 66.9% (active).
